Source: the supplement of paper PMC8269313
Where a name gives a salt, the structure may show the parent alone.

Tested on: 4T1
Experiment: % inhibition of 4T1 cell number vs DMSO control; higher = stronger growth inhibition
Details: 1 µM, 3 days
Summary of the method: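 In 96-well imaging plates whose edge wells went unused, 3000 4T1-H2B-GFP mouse breast cancer cells per well were seeded in 2% FBS medium onto plastic, denuded lung matrix, mCAF1 fibroblast-derived matrix, Matrigel (15 μg/mL) or 0.2% gelatin. Sixteen hours on, kinase inhibitors went in at 1 μM final for 3 days before formalin fixation, DAPI staining and imaging on an INCell Analyzer 2200. Counting of GFP-positive nuclei gave cell numbers, from which percent inhibition relative to control was derived.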

[1] = substrate: lung fibroblast-derived matrix
[2] = substrate: mCAF1 fibroblast-derived matrix

Row | SMILES | % inhibition of 4T1 cell number (substrate: Matrigel) [%] | % inhibition of 4T1 cell number (substrate: gelatin) [%] | % inhibition of 4T1 cell number [1] [%] | % inhibition of 4T1 cell number [2] [%] | % inhibition of 4T1 cell number (substrate: plastic) [%]
1 | COc1ccc(CNC(=O)Nc2ncc([N+](=O)[O-])s2)cc1 [GSK-3b Inhibitor VIII] | -53.9 | 19.6 | 27.8 | 24.4 | -62.1
2 | Oc1cccc(-c2nc(N3CCOCC3)c3oc4ncccc4c3n2)c1 | 22.6 | 4.53 | -18.2 | 70.3 | -7.68
3 | Cn1c(O)c(-c2[nH]c3ccccc3c2N=O)c2ccc(Br)cc21 [GSK-3 Inhibitor IX, Control, MeBIO] | 3.95 | 2.35 | 16 | -1.76 | -22.7
4 | CSc1nc(-c2ccnc(NC(C)c3ccccc3)c2)c(-c2ccc(F)cc2)[nH]1 (stereo not given) [p38 MAP Kinase Inhibitor III] | -9.55 | -7.6 | 10.6 | 23.1 | -65
5 | O=c1c2ccccc2[nH]c(=S)n1CCN1CCC(=C(c2ccc(F)cc2)c2ccc(F)cc2)CC1 [Diacylglycerol Kinase Inhibitor II] | 8.29 | -29.1 | -1.99 | -11 | -33.4
6 | COc1cc2ncnc(Nc3cccc(O)c3)c2cc1OC [WHI-P180, Hydrochloride] | 35.6 | 65.6 | 9.03 | -4.63 | 37.6
7 | Cc1nc(-c2ccccc2)c(-c2ccncc2)o1 | 36.5 | 13.3 | 14.6 | -10.1 | 5.64
8 | Cc1cc2ncc(-c3ccccc3)nc2cc1C | 1.93 | 65.9 | -4.16 | 30.3 | 45.2
9 | CCN(CC)CCNC(=O)c1c(C)[nH]c(/C=C2\C(=O)Nc3ccc(Cl)cc32)c1C | 62.3 | 70 | -10.6 | 52.4 | 74.3
10 | COc1cc(Nc2ncc3ccn(-c4cccc(CCC#N)c4)c3n2)cc(OC)c1OC [Keratinocyte Differentiation Inducer] | 91.6 | 89 | 93.7 | 97.6 | 94.4
11 | CN(C)CCCn1cc(C2=C(c3c[nH]c4ccccc34)C(=O)NC2=O)c2ccccc21 [Bisindolylmaleimide I] | 46.6 | 41.5 | -13.3 | 13.1 | 57.2
12 | Cc1cc(C)c(/C=C2\C(=O)Nc3ccccc32)[nH]1 [VEGF Receptor 2 Kinase Inhibitor III] | 14.1 | 30.2 | -11.5 | -25 | 2.08
13 | COc1cccc(-c2cc(=O)c3ccccc3o2)c1N | -3.15 | -1.31 | -10.2 | 25.7 | -41.4
14 | CCN(CC)C(=O)c1ccc(Nc2nc(OCC3CCCCC3)c3[nH]cnc3n2)cc1 [Cdk2 Inhibitor IV, NU6140] | -9.76 | -12.1 | -6.34 | 80.5 | 44.3
15 | COc1ccc(CNc2nc(N(CCO)CCO)nc3c2ncn3C(C)C)cc1 [Cdk2 Inhibitor III] | -37 | 15.9 | 6.49 | 22 | -27.8
16 | CO[C@H]1C[C@@H]2CC[C@@H](C)[C@@](O)(O2)C(=O)C(=O)N2CCCC[C@H]2C(=O)O[C@H]([C@H](C)C[C@@H]2CC[C@@H](O)[C@H](OC)C2)CC(=O)[C@H](C)/C=C(\C)[C@@H](O)[C@@H](OC)C(=O)[C@H](C)C[C@H](C)/C=C/C=C/C=C/1C [Rapamycin] | -18.4 | -32 | -0.258 | 23.7 | -50.8
17 | Nc1nccc(-c2c(-c3ccc(F)cc3)ncn2C2CCNCC2)n1 | -17.8 | -10.4 | 11.7 | 29.5 | -59.1
18 | CS(=O)(=O)c1ccc(-c2nc(-c3ccc(F)cc3)c(-c3ccncc3)[nH]2)cc1 | 37.9 | 63 | -4.16 | 14.7 | 52.9
19 | Nc1ccc(-c2cccc3c(=O)cc(N4CCOCC4)oc23)cc1 | -40.7 | -16.5 | -12 | 28.6 | -60.7
20 | NCCNc1ncc(C(N)=O)c(Nc2cccc(C(F)(F)F)c2)n1 [Syk Inhibitor II] | -0.528 | -84.2 | -1.24 | -23.5 | -12.4
21 | COc1cc2ncc(-c3ccccc3)nc2cc1OC | 20.6 | 47 | -16.1 | 27.8 | 39.5
22 | COc1cc2ncnc(Nc3cccc(Cl)c3)c2cc1OC | 19.4 | -16.6 | -4.35 | 6.77 | 36
23 | CN1C(=O)C(c2c[nH]c3ccccc23)=C(c2c[nH]c3ccccc23)C1=O [Bisindolylmaleimide V] | 82.1 | 67 | -9.51 | -40.4 | 50.7
